Compound activity: PubChem BioAssay, Sanford-Burnham Center for Chemical Genomics
Shown are actives, neighbours in structure and some others; about 2% of the full set was active somewhere.
APOBEC3A inh – inhibitors of human APOBEC3A DNA deaminase. recombinant A3A, FAM/TAMRA ssDNA deamination fluorescence. AID 493011. inhibition, % at 20 µM. 330,000 tested, 0.41% active. P31941;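 active means at least 40% inhibition at 20 µM here, with at most 30% in a related deaminase screen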
GC-B act – GC-B (human) receptor activation. 370,000 tested, 0.11% active. P20594. HEK293-GC-B cells, CNP EC30, cGMP TR-FRET; 0% at EC30 CNP, 100% saturating CNP. activation, % at 10 µM;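 active means activation at 10 µM reaching about 35% in either raw or pattern-adjusted values, limit read from the data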
Target sequence (P20594 whole entry, looked up): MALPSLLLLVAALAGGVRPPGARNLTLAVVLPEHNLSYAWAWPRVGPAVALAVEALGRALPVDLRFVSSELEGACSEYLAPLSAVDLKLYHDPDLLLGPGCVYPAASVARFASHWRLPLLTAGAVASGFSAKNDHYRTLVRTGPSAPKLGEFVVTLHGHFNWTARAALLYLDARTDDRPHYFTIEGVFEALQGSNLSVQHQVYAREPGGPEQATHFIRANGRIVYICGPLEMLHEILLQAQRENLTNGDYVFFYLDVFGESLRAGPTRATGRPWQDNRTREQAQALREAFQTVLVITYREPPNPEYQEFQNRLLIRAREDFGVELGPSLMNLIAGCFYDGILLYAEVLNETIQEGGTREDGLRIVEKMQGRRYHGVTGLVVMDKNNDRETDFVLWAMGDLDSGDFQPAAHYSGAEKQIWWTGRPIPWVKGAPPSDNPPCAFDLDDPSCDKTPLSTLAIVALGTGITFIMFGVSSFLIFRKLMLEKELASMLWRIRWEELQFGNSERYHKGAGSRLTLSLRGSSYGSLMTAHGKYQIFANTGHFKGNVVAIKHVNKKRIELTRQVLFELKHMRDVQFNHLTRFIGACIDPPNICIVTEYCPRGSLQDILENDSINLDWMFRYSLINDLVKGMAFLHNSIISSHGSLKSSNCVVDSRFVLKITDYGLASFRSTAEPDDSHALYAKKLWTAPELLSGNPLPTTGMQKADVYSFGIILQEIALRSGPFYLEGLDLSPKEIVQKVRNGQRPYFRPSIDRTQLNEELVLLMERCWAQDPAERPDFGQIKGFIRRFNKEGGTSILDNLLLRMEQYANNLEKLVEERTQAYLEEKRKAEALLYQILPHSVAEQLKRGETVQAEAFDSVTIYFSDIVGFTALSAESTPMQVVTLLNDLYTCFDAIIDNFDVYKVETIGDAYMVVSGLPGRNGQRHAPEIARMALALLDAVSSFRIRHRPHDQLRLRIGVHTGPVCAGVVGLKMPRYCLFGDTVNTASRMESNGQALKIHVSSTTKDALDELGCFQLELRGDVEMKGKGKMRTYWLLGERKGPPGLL
A3G deaminase – APOBEC3G (human) deaminase inhibition | recombinant A3G, ssDNA deamination FAM/TAMRA fluorescence | inhibition, % at 20 µM | 330,000 tested, 0.28% active | Q9HC16;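 active means inhibition of at least 40% at 20 µM, with no more than 30% in the related APOBEC3A deaminase screen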
Neddylation inh – inhibitors of human cullin neddylation; TR-FRET cullin neddylation, biochemical; inhibition, % at 25 µM; 360,000 tested, 0.58% active; AID 651699; in the data active means inhibition above about 36%
GC-A act – GC-A (human) enzyme activation; P16066; HEK293 GC-A cells, cGMP TR-FRET, EC30 ANP; 0% at EC30 ANP, 100% saturating ANP; activation, % at 10 µM; 370,000 tested, 0.14% active; in the data active means activation above about 40%
PfGluPho inh – PfG6PD (Plasmodium falciparum) enzyme inhibition; PfGluPho enzyme, NADPH resazurin-diaphorase fluorescence; inhibition, % at 20 µM; 350,000 tested, 0.78% active; AID 504690;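 active means inhibition reaching at least a set limit at 20 µM in the primary screen, cut at about 59% in these data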
Hits are given with their value; 0 = inactive; - = no result given.

SMILES	APOBEC3A inh	GC-B act	A3G deaminase	Neddylation inh	GC-A act	PfGluPho inh
Cc1cc(/C=N/NC(=O)c2cccs2)c(C)n1-c1ccccc1	0	0	0	40.0	0	0
COC(=O)[C@]12C[C@H](CC(=O)NCc3cccc(C(F)(F)F)c3)C(=O)N(Cc3ccc4c(c3)OCO4)C1=C[C@H](C(C)(C)C)O[C@@H]2C	-	0	-	-	0	-
O=C1NC(=O)/C(=C/c2ccc(-c3cc(C(=O)O)ccc3Cl)o2)S1	0	0	0	0	0	0
CCN(CC)C(=O)CC[C@H]1CC[C@]2(CCCN(C(=O)C(C)(C)C)C2)O1	-	0	-	-	0	-
CCOC(=O)CCSc1nc(-c2ccc3c(c2)OCO3)cc(C(F)(F)F)c1C#N	0	0	0	0	42.0	0
CCn1c2ccccc2c2cc(C=NNC(=O)CSc3nc4ccccc4c(=O)n3-c3ccccc3)ccc21	-	0	-	-	0	-
Cc1cc(C)c2c(N)c(C(=O)c3ccccc3)oc2n1	0	0	0	0	0	0
CC(NC(=O)/C(C#N)=C/c1ccc(Cl)c([N+](=O)[O-])c1)c1ccccc1 (configuration not stated)	0	0	0	-	54.6	0
COc1ccc(C(=O)OCCN(C)C2CN(Cc3cn(Cc4cccc(F)c4)nn3)S(=O)(=O)C2)cc1OC (configuration not stated)	-	0	-	-	0	-
O=C(CCN1CCN(c2ccc([N+](=O)[O-])cc2)CC1)c1ccc(Cl)cc1	0	0	0	0	63.2	0
C=CCN(C)CC#Cc1ccc(OC)cc1	-	0	-	-	0	-
O=C(CN1C(=O)c2ccccc2C1=O)Nc1ccccc1	0	0	0	0	0	0
Cc1ccc(C(=O)C(c2ccccc2)N2Cc3ccccc3C2=N)cc1 (configuration not stated)	0	-	0	0	-	64.9
C=CC[n+]1ccn(-c2nc3ccccc3nc2[N-]S(=O)(=O)c2cccs2)c1	0	0	0	45.6	0	0
Cc1ccc(Cn2c(=N)c(C(=O)NCC3CCCO3)cc3c(=O)n4cccc(C)c4nc32)cc1 (configuration not stated)	0	37	0	-	40	0
COc1cccc(Nc2ccc(C(=O)O)cc2N)c1	0	0	0	40.2	0	0
CCOC(=O)c1cc2c(=O)n3ccccc3nc2n(CCOC)c1=NC(=O)C(C)(C)C	0	0	0	-	0	0
COc1ccccc1NS(=O)(=O)c1cccc(C(=O)N/N=C/c2c(CO)cnc(C)c2O)c1	0	0	0	40.8	0	0
CCCC[n+]1ccn(-c2nc3ccccc3nc2[N-]S(=O)(=O)c2ccccc2)c1	0	0	0	0	0	0
CC(=O)CC[C@H]1CC[C@]2(CCCN(S(=O)(=O)C3CCCCC3)C2)O1	-	0	-	-	0	-
O=C(CCSc1ccccn1)c1ccccc1	0	0	0	0	51.6	0
Cc1c(Nc2cc(Cl)c3nonc3c2[N+](=O)[O-])c(=O)n(-c2ccccc2)n1C	0	36.5	0	0	0	0
CCn1c(COc2ccccc2)nnc1SCC(=O)Nc1ccc(Oc2ccccc2)cc1	-	0	-	-	0	-
CC1CCCN(C(=O)c2ccc3c(=O)n4nc(Nc5ccccc5)sc4nc3c2)C1 (configuration not stated)	-	0	-	0	0	0
CCCCCCCC#Cc1ccccc1/C=N/S(=O)c1ccc(C)cc1 (configuration not stated)	0	-	60.9	-	-	0
SMILES	APOBEC3A inh	GC-B act	A3G deaminase	Neddylation inh	GC-A act	PfGluPho inh
CCC(=O)Nc1cccc(C2=NOC3(C2)C[C@@H](C(N)=O)N(C(=O)COc2ccc(Cl)cc2)C3)c1 (some centres not stated)	0	0	0	0	0	0
CO[C@H]([C@H](C)/C=C/N(C)C=O)[C@@H](C)C(=O)CC[C@H](C)[C@H](O)[C@H](C)[C@H]1OC(=O)/C=C/C(C)=C/C[C@H](O)C[C@@H]2C=CC[C@@H](C[C@H](OC)[C@@]3(CO3)[C@@H](OC)C[C@@H](OC)[C@@H]1C)O2	-	0	-	-	0	-
CCCCCCC(=O)Nc1cc2c(C)cc(=O)oc2cc1C	0	0	0	0	0	0
CCCC1CCC2(CC1)CCC2OC(=O)Nc1ccc(F)cc1 (configuration not stated)	-	0	-	-	0	-
O=C(c1ccncc1)N1CC[C@H]2[C@H](CCCN2Cc2ccccc2)C1	-	0	-	-	0	-
O=C(CCc1ccccc1)N[C@H]1[C@@H](OC(=O)C2CC2)CCC[C@@]12C(=O)N(Cc1ccccc1)c1ccccc12	-	0	-	-	0	-
COc1ccc(CN(C)C(C#Cc2ccccc2)Cc2ccccc2)c(OC)c1 (configuration not stated)	-	0	-	-	0	-
COc1ccc(C(=O)Nc2nnc(S(=O)(=O)N3CCCCCC3)s2)cc1OC	0	0	0	0	0	0
O=C(c1cccc(F)c1)N1CCCC(c2nc(-c3cccs3)no2)C1 (configuration not stated)	-	0	-	-	0	-
COc1ccc(NC(=O)CC2Sc3ncnn3C2=O)cc1 (configuration not stated)	0	0	0	0	0	0
Cn1c(NC(=O)c2cc(-c3ccc4c(c3)OCO4)nc3ccccc23)cc(=O)n(C)c1=O	0	0	0	0	0	0
Clc1ccccc1N=Nc1ccccn1	-	0	-	0	0	91
COc1ccc(Cn2c(=O)n(Cc3ccco3)c(=N)c3c4c(sc32)COC(C)(C)C4)cc1	0	55.6	0	0	55.5	0
CC1CCN(S(=O)(=O)c2nnc(NC(=O)c3cccc([N+](=O)[O-])c3)s2)CC1	0	-	0	0	-	113.0
NC(=S)N=Nc1c(O)cc(O)c2[nH]c(=O)ccc12	-	0	-	0	0	93.0
CN(CCOC(=O)c1cccs1)C1CN(Cc2cn(Cc3ccccc3Cl)nn2)S(=O)(=O)C1 (configuration not stated)	-	0	-	-	0	-
O=C(O[C@@H]1OC2COC(=O)c3cc(O)c(O)c(O)c3-c3c(cc(O)c(O)c3O)C(=O)O[C@@H]([C@H]1O)[C@@H]2O)c1cc(O)c(O)c(O)c1	-	-	-	37.8	-	110.7
CCCc1nn(C)c2c(=O)[nH]c(-c3cc(S(=O)(=O)N4CCN(C)CC4)ccc3OCC)nc12	0	58	0	0	52	0
Nc1sc2c(c1C(=O)NC1CCS(=O)(=O)C1)CCCC2 (configuration not stated)	0	0	0	0	0	62
Cc1ccc(/C=C2/NC(=O)N(Cc3ccccc3)C2=O)o1	0	46.3	0	0	0	0
COC1=CC(=O)C(OC)=C(OC)C1=O	-	0	-	0	0	120
CCOC(=O)c1ccc(NC(=O)Cn2ncc(Cl)c(Cl)c2=O)cc1	0	0	0	0	61	0
CCN(CC)c1ccc2c(Cl)cc(=O)oc2c1	0	0	0	-	0	0
O=C(O)CCc1ccc(-c2ccc(Br)cc2)o1	0	0	0	0	44.1	0
O=C(OC12CCCN(C1)/C(=C/c1ccccc1)C2)c1ccccc1 (configuration not stated)	-	0	-	-	0	-
C=CCOC(=O)N[C@H](c1ccc(-c2ccccc2)cc1)[C@H](C)/C=C/CC(=O)OC	-	0	-	-	0	-
COc1ccc(Nc2c(-c3ccco3)nc3ccc(C)cn23)cc1	0	35.6	0	-	0	0
COc1cccc(N2CCN(C(=O)c3cccn4c(=O)c5c(C)c(C)sc5nc34)CC2)c1	0	0	0	38.3	0	0
Cc1ccc(OCc2nnc(SCC(=O)O)n2N)cc1	0	0	0	0	0	0
CC(=O)OCC(=O)N1CCN(C(=O)C(=O)c2cccc(C(F)(F)F)c2)CC1	-	0	-	-	0	-
